# Test results reported in PubChem BioAssay (NCATS).
# Results filed as inconclusive are left out. A call without a number means that no potency is given here. Active and inactive are the calls of the source. Calls come from the whole dose curve; as a rule, active = well fitted inhibition curve with a large enough effect; inconclusive = small, poorly fitted or top-dose-only effect; inactive = flat fitted curve, though single readings scatter.
# Assay: Cytometry Cell-Based qHTS for Inhibitors of the mTORC1 Signaling Pathway in MEF cells (AID 2668)
# Conditions: mTORC1 pathway readout; series mostly up to 38.3 µM
# From the text: NIH Molecular Libraries Probe Production Centers Network [MLPCN]
# NIH Chemical Genomics Center [NCGC]
# Assay Submitter (PI): Blenis, John; Hoffman, Greg; Harvard University
# NCGC Assay Overview: The mammalian target of rapamycin (mTOR) is an intracellular serine/threonine kinase Aberrant regulation of mTOR signaling plays a causative role in a number of human diseases, including cancer, benign tumors such as lymphangioleiomyomatosis (LAM) and Tuberous Sclerosis Complex (TSC), and metabolic diseases such as diabetes and obesity. This project aims to identify inhibitors of ribosomal protein S6 (rpS6) phosphorylation. The phosphorylation of rpS6 is a key event downstream of mTOR activation. The assay uses a phospho-specific antibody of phospho-rpS6 to detect inhibitors of mTOR activation. Mutations in the Tsc1 and Tsc2 genes are the underlying genetic lesions responsible for TSC, causing constitutive activation of the mTORC1 pathway and leading to profound effects on cell metabolism. Aberrant metabolism in cancer has recently received significant attention as a target to develop therapeutic agents in the treatment of cancer.1 As Tsc2-/- cells have lost the ability to respond to energy and growth factor deprivation, these cells are unable to properly down regulate cellular biosynthetic processes in response to metabolic stress, and are thus extremely sensitive to glucose deprivation-induced death.2 A central goal of this project is to explore the unique cell survival and metabolic properties of cells with Tsc1 or Tsc2 by screening for compounds that selectively target the Tsc2-/- MEFs by screening both Tsc2-/- and WT MEF cell lines. We hope to better understand these aspects of TSC physiology in order to exploit them for therapeutic benefit.
# NCGC Acumen Assay Protocol:
# For quantitative high throughput analysis of mTORC1 signaling, we developed a cell-based assay for immuno-fluorescence based detection of rpS6 phosphorylation on the Acumen Explorer that will be used a platform for the primary small molecule screen. Mouse embryonic fibroblasts (MEFs) are cultured in 1536-well plates using DMEM + 10% FBS. Twenty-four hrs after plating, test compounds (solubilized in DMSO) are delivered and incubated with the cells for 24 hrs at 37 degree Celsius. Following the incubation, media with compound is aspirated and the cells are fixed in 4% paraformaldehyde (PFA) containing PBS + 0.2% TX-100. Next, PFA is aspirated, cells are washed two times with PBS plus 0.2% TX-100 and the cells are blocked for 1 hr at room temperature (blocking buffer: LiCOR Blocking Buffer plus 0.2% TX-100). This is followed by aspiration and staining with Alexa-488 conjugated-phospho-rpS6 Ser235/236 antibody for 2 hours at room temperature (Cell Signaling Technology # 4803, 1:50 dilution in blocking buffer). Cells are washed two times with PBS plus 0.2% TX-100, and stained with 10 uM propidium iodide (PI) for 20-25 minutes for cell number measurement (1:500 dilution of Hoescht staining is also added for IN Cell imaging). The plates are scanned on the Acumen Explorer laser scanning instrument (TTP Labtech) using the 488nm laser for simultaneous excitation of the Alexa-488 and PI. The fluorescence emission from the Alexa-488 conjugated rpS6 phospho-235/236 antibody staining is selected using a […] band pass filter. Fluorescence emission from the PI stain is selected using a 575-640 nm band pass filter. The normalized phospho-S6 staining is calculated as the ratio of the integrated Alexa 488 intensity divided by the integrated PI intensity for the single concentration rapamycin control (7.5 nM) and DMSO columns. […] Inhibition of the pathway is defined based on the normalized phospho-S6 intensity in rapamycin treated cells. […]
# Potency is the fitted concentration of half-maximal effect.
row,SMILES,Potency
1,C[C@@H](N)C1CCC(C(=O)Nc2ccncc2)CC1 (stereo partly drawn),inactive
2,NNc1nncc2ccccc12,inactive
3,Oc1ccc2ccccc2c1SSc1c(O)ccc2ccccc12,inactive
4,COc1ccc2cc([C@H](C)C(=O)O)ccc2c1,inactive
5,CCOC(=O)C(C)Oc1cccc2c(=O)n(CC(=O)Nc3ccc4c(c3)OCCO4)ccc12 (stereo not drawn),inactive
6,O=C1NC(=O)C(c2ccccc2[N+](=O)[O-])=C1Nc1ccc(O)c(Cl)c1,inactive
7,O=c1cc(N2CCOCC2)oc2c(-c3ccccc3)cccc12,4.65 µM (active)
8,O=Nc1c(-c2c(O)[nH]c3cc(Br)ccc23)[nH]c2ccccc12,5.21 µM (active)
9,O=C(CCc1ccc(O)cc1)c1c(O)cc(O)cc1O,inactive
10,OC(CN1CCN(c2cccc(Cl)c2)CC1)C(c1ccccc1)c1ccccc1 (stereo not drawn),inactive
11,O=c1ccc2ccc(O)c(O)c2o1,inactive
12,NC(=NCc1ccccc1)NC(=O)c1nc(Cl)c(N)nc1N,inactive
13,O=c1c(O)c(-c2ccc(O)cc2O)oc2cc(O)cc(O)c12,inactive
14,CN(C)CCCC1(c2ccc(F)cc2)OCc2cc(C#N)ccc21 (stereo not drawn),inactive
15,O=C1c2c(O)cc(O)cc2OC(c2ccc(O)c(O)c2)C1O (stereo not drawn),inactive
16,CC1(C)C(=O)N(CCN2CCC(C(=O)c3ccc(F)cc3)CC2)c2ccccc21,inactive
17,Cc1c(OCC(F)(F)F)ccnc1CS(=O)c1nc2ccccc2[nH]1 (stereo not drawn),inactive
18,Oc1ccc(-c2nc(-c3ccc(F)cc3)c(-c3ccncc3)[nH]2)cc1,inactive
19,Nc1nc(OCc2ccccc2)c2[nH]cnc2n1,inactive
20,COc1ccccc1N1CCN(CCN(C(=O)C2CCCCC2)c2ccccn2)CC1,inactive
21,O=C(O)c1cccnc1Nc1cccc(C(F)(F)F)c1,inactive
22,O=C(c1ccccc1)c1ccc2n1CCC2C(=O)O (stereo not drawn),inactive
23,CC(=O)N1CCN(c2ccc(OC[C@H]3CO[C@](Cn4ccnc4)(c4ccc(Cl)cc4Cl)O3)cc2)CC1,inactive
24,COc1cc2nc(N3CCN(C(=O)C4CCCO4)CC3)nc(N)c2cc1OC (stereo not drawn),inactive
25,CC1(C)NC(=O)N(c2ccc([N+](=O)[O-])c(C(F)(F)F)c2)C1=O,inactive
26,Cc1cccc(C#Cc2ccccc2)n1,inactive
27,Cc1cc(O)c2c(c1)C(=O)c1cc(O)cc(O)c1C2=O,inactive
28,NCCCCNCCCN,inactive
